This is part of a sample that, as a whole, favours compounds with a hit. Of some 79,000 tested, about 15% had one in any assay. Unmarked numbers belong to inactive results. Active and inactive are the calls of the source. No stated cut-off is given here; in the data, active means growth inhibition above about 70%; inactive means the rest. Where a SMILES comes first, the peptide text is derived from it. The star is where a group is joined. Cbz = O=C(OCc1ccccc1)*

Data on 20 molecules can be found in PubChem BioAssay (NCI).

A short description of test [1]: NCI Yeast Anticancer Drug Screen. Data for the rad50 strain (AID 155).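 Further: 0% = growth of vehicle-only cultures of the same strain.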 Particulars: S. cerevisiae rad50 strain growth inhibition; at 50.0 µM; hits give high values. The procedure, abridged:
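Compounds were tested on a yeast strain with an engineered DNA damage repair alteration; the reported value is growth inhibition normalised to vehicle treatment.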

Test [2] can be described thus: NCI Yeast Anticancer Drug Screen. Data for the mec2-1 strain (AID 157). Particulars: S. cerevisiae mec2-1 strain, at 50.0 µM, hits give high values. The gist of the method:
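Cells of the genetically defined mec2-1 yeast strain are incubated with test compound. Inhibition of growth is calculated against vehicle-treated controls.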

A short description of test [3]: NCI Yeast Anticancer Drug Screen. Data for the sgs1 mgt1 strain (AID 161).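 Further: 0% = growth of cultures given vehicle only.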 Particulars: S. cerevisiae sgs1 mgt1 strain, at 50.0 µM, hits give high values. The gist of the method:
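Read-out: growth inhibition vs vehicle controls. Cells: mutant yeast strain deficient in DNA damage repair.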

Test [4] in a line: NCI Yeast Anticancer Drug Screen. Data for the cln2 rad14 strain (AID 165).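 Further: 0% = growth equal to vehicle treated cultures.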 Conditions: S. cerevisiae cln2 rad14 strain, at 50.0 µM, hits give high values. The procedure, abridged: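 The screen exposed genetically defined yeast (cln2 rad14) to test compounds and scored growth inhibition relative to vehicle-treated controls.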
Test [5] is described as follows: NCI Yeast Anticancer Drug Screen. Data for the bub3 strain (AID 167). Particulars: S. cerevisiae bub3 mutant strain, at 50.0 µM, hits give high values. The gist of the method: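 Growth of a checkpoint-deficient yeast mutant is measured after compound exposure. Values represent inhibition relative to vehicle.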
Test [6] is described as follows: NCI Yeast Anticancer Drug Screen. Data for the mlh1 rad18 strain (AID 175). Conditions: S. cerevisiae mlh1 rad18 strain growth inhibition; at 50.0 µM; hits give high values. The gist of the method: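 Compound-treated yeast growth, normalised to vehicle controls. Strain bears defined DNA repair mutations.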

As for `O=C1C2(CCCC13OC3c1ccccc1)OC2c1ccccc1` (stereo not given), the growth inhibition in test [1] is -20.9%; in test [2], -11.1%; in test [3] it was -5.15%; in test [4], -14.4%; in test [5] it was 23.3%; in test [6], -3.6%.
For `Cc1cccc([Si](c2ccccc2)(c2ccccc2)c2ccccc2)c1`, the growth inhibition in test [1] was -3.7%; in test [2], -6.35%; in test [3] it was -9.2%; in test [4], -0.75%; in test [5] it was -21.6%; in test [6], 8.8%.
As for `N=C1N=Nc2nc(C(C(=O)c3cccc(O)c3)c3nc4n(c3O)C(=N)N=N4)c(O)n21` (stereo not given), the growth inhibition was 18.8% in test [1]; 23.9% in test [2]; -8.9% in test [3]; 10.4% in test [4]; -2.75% in test [5]; 28.6% in test [6].
In the case of `CCOCCN(CCOCC)c1ncnc2[nH]ncc12`, the growth inhibition is 9.15% in test [1]; 5.15% in test [2]; 9.95% in test [3]; -25.2% in test [4]; 21.6% in test [5]; 10.6% in test [6].
As to `COc1ccc(C(=O)C(CN(C)C)CN(C)C)cc1OC`, the growth inhibition in test [1] was 30.6%; in test [2], 9.55%; in test [3], -14.1%; in test [4] it was -5.9%; in test [5], -11.7%; in test [6], -18.4%.
As to `O=C(C/C(=C/c1ccccc1)[N+](=O)[O-])c1ccccc1`, the growth inhibition in test [1] was 99.2% (active); in test [2], 99.2% (active); in test [3], 99.3% (active); in test [4], 98.8% (active); in test [5] it was 99% (active); in test [6], 98.8% (active).
`O=C(CC(C(=O)c1ccc(F)cc1)c1ccsc1)c1cccs1` (stereo not given): the growth inhibition in test [1] was 13.8%; in test [2] it was 2.3%; in test [3], 26.8%; in test [4] it was 16.5%; in test [5], 8.5%; in test [6], 3%.
In the case of `COc1ccc(CC2Cc3ccccc3CC(=O)N2)cc1OC` (stereo not given), the growth inhibition in test [1] was 36.5%; in test [2], -54.3%; in test [3], -4.4%; in test [4], 3.65%; in test [5], 25.6%; in test [6], -38.1%.
With `CC(C)C1=CC2=C(C(=O)C1=O)C13CCCC(C)(C)C1CC2OC3=O` (stereo not given), the growth inhibition in test [1] is 14.3%; in test [2], -45.1%; in test [3] it was 23.6%; in test [4] it was -12.3%; in test [5], -2.6%; in test [6], 85.5% (active).
With `CCOC(=O)C(C)NC(=O)C(C)NC(=O)C(C)NC(=O)C(C)NC(=O)C(C)NC(=O)C(C)NC(=O)C(C)NC(=O)OCc1ccccc1` (stereo not given) (Cbz-AAAAAAA-OEt; configuration not given here), the growth inhibition in test [1] was -16.2%; in test [2] it was -23.4%; in test [3] it was -21.4%; in test [4], 16.6%; in test [5] it was 5.4%; in test [6] it was -8.45%.
Take `CCCN1CCc2c([nH]c3cc(OC)ccc23)C1C` (stereo not given): the growth inhibition is 27.9% in test [1]; -4.15% in test [2]; -5.05% in test [3]; 1.9% in test [4]; 7.35% in test [5]; 3.2% in test [6].
Turning to `N#C/C(=C1\OC(=O)C(c2ccc(Br)cc2)=C1O)c1ccc(Br)cc1`, the growth inhibition in test [1] is 8.15%; in test [2], 2.45%; in test [3] it was -4%; in test [4] it was 5.3%; in test [5], -3.85%; in test [6], 26.4%.
In the case of `O=C1c2c(-c3ccccc3)ccc(-c3ccccc3)c2C2(O)OC1(O)c1c(-c3ccccc3)ccc(-c3ccccc3)c1C2=O`, the growth inhibition in test [1] is 5.65%; in test [2], 4.95%; in test [3] it was 9.1%; in test [4] it was -6.9%; in test [5] it was 6.4%; in test [6], -13.9%.
`CCNC(=O)C(CC)(CO)CO`: the growth inhibition in test [1] is -16.4%; in test [2], -3.4%; in test [3], -3.95%; in test [4], 6.2%; in test [5], 0.65%; in test [6], 4.5%.
Consider `OCC1COc2cc(Cl)c(Cl)cc2O1` (stereo not given), for which the growth inhibition in test [1] is 47.8%; in test [2], 9.65%; in test [3], 33.3%; in test [4] it was 15%; in test [5], 36.9%; in test [6] it was 50.2%.
In the case of `O=C(COc1cc(Cl)c(Cl)cc1Cl)Nc1c(Cl)cc(Cl)cc1Cl`, the growth inhibition in test [1] is 2.5%; in test [2], 5.8%; in test [3], -2.75%; in test [4] it was -18.6%; in test [5], -2.15%; in test [6], 22.7%.
On to `C[C@@H](C1CCC2C3C(=CC(=O)[C@@]21C)[C@H](C)[C@]1(CCC(=O)O1)C1OC31)[C@H]1C[C@]2(C)O[C@@](C)(O1)OC2(C)C` (stereo not given in full), for which the growth inhibition is -11.2% in test [1]; -0.9% in test [2]; -25.9% in test [3]; -4.85% in test [4]; -14.2% in test [5]; 9.15% in test [6].
On to `O=C(CCSC(=S)Nc1ccc(Cl)cc1)NNc1ccccc1`, for which the growth inhibition in test [1] was 1.8%; in test [2], -25.1%; in test [3] it was -0.65%; in test [4] it was -30.4%; in test [5], 6.6%; in test [6], 18.2%.
Consider `Cc1ccc(S(=O)(=O)NN=C2C(C)(C)C(=O)C2(C)C)cc1`, for which the growth inhibition was -1.5% in test [1]; -1.1% in test [2]; -32.9% in test [3]; 32.1% in test [4]; -2.25% in test [5]; -6.45% in test [6].
On to `CCOC(=O)c1ccc(N(N=O)C(C)C)cc1`, for which the growth inhibition in test [1] is 5.3%; in test [2], 5.15%; in test [3], 9.6%; in test [4], -16%; in test [5], 1.25%; in test [6], 5.15%.
